From PubChem BioAssay (NCATS)
Inconclusive results are not listed. The source made the active and inactive calls. The call rests on the fitted dose curve; in most records, active means well fitted cell-killing curve with a large enough effect; inconclusive means small, poorly fitted or top-dose-only effect, or effect the other way; inactive means no such curve, though single readings can be large or run the other way.

How the values were obtained:
[1] = Quantitative High-Throughput drug screen in 47 multiple myeloma cell lines against the NCATS MIPE library collection: LP1_DSMZ cell viability assay (AID 1918982); further: nearly all actives have a fitted effect of over 35% in size; further: potency means the concentration at half of the fitted maximal effect
Procedure, shortened: (§1)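 Inhibition of viability over 48 h was scored by ATP content (CellTiter-Glo) in 500-cell wells. Zero and full viability were defined by media-only and DMSO-only wells.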

[2] = Quantitative High-Throughput drug screen in 47 multiple myeloma cell lines against the NCATS MIPE library collection: SKMM1_PLB cell viability assay (AID 1919863); conditions: SKMM1 myeloma viability, CellTiter-Glo ATP, 48 h; viability: active compounds read low; further: nearly all actives have a fitted effect of over 35% in size; further: potency means the concentration at half of the fitted maximal effect; on viability: series mostly up to about 46 µM
Procedure, shortened: as §1

[3] = Quantitative High-Throughput drug screen in 47 multiple myeloma cell lines against the NCATS MIPE library collection: XG6_PLB cell viability assay (AID 1919865); further: nearly all actives have a fitted effect of over 40% in size; further: potency means the concentration at half of the fitted maximal effect
Procedure, shortened: as §1

[4] = Quantitative High-Throughput drug screen in 47 multiple myeloma cell lines against the NCATS MIPE library collection: XG1_PLB cell viability assay (AID 1919866); further: nearly all actives have a fitted effect of over 35% in size; further: potency means the concentration at half of the fitted maximal effect
Procedure, shortened: as §1

[5] = Quantitative High-Throughput drug screen in 47 multiple myeloma cell lines against the NCATS MIPE library collection: PCM6_Riken cell viability assay (AID 1919870); further: nearly all actives have a fitted effect of over 30% in size; further: potency means the concentration at half of the fitted maximal effect
Procedure, shortened: as §1

[6] = Quantitative High-Throughput drug screen in 47 multiple myeloma cell lines against the NCATS MIPE library collection: OPM2_DSMZ cell viability assay (AID 1919872); further: nearly all actives have a fitted effect of over 30% in size; further: potency means the concentration at half of the fitted maximal effect
Procedure, shortened: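 We plated 500 myeloma cells per well, pinned in MIPE 4.0 compounds, and incubated for 48 hours at 37C. ATP was then quantified with CellTiter-Glo, with DMSO and media-only wells defining 100% and 0%.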

[7] = Quantitative High-Throughput drug screen in 47 multiple myeloma cell lines against the NCATS MIPE library collection: KMS11_JCRBsus cell viability assay (AID 1919873); further: nearly all actives have a fitted effect of over 50% in size; further: potency means the concentration at half of the fitted maximal effect
Procedure, shortened: as §1

[8] = Quantitative High-Throughput drug screen in 47 multiple myeloma cell lines against the NCATS MIPE library collection: KMS28BM_JCRB cell viability assay (AID 1919874); further: nearly all actives have a fitted effect of over 35% in size; further: potency means the concentration at half of the fitted maximal effect
Procedure, shortened: as §1

[9] = Quantitative High-Throughput drug screen in 47 multiple myeloma cell lines against the NCATS MIPE library collection: KMS34_JCRB cell viability assay (AID 1918985); further: nearly all actives have a fitted effect of over 40% in size
Procedure, shortened: as §1

[10] = Quantitative High-Throughput drug screen in 47 multiple myeloma cell lines against the NCATS MIPE library collection: OCIMY7_PLB cell viability assay (AID 1918987); further: nearly all actives have a fitted effect of over 65% in size; further: potency means the concentration at half of the fitted maximal effect
Procedure, shortened: as §1

[11] = Quantitative High-Throughput drug screen in 47 multiple myeloma cell lines against the NCATS MIPE library collection: VP6_DJ cell viability assay (AID 1919867); further: nearly all actives have a fitted effect of over 40% in size; further: potency means the concentration at half of the fitted maximal effect
Procedure, shortened: as §1

[12] = Quantitative High-Throughput drug screen in 47 multiple myeloma cell lines against the NCATS MIPE library collection: PE2_PLB cell viability assay (AID 1919869); further: nearly all actives have a fitted effect of over 35% in size; further: potency means the concentration at half of the fitted maximal effect
Procedure, shortened: as §1

[13] = Quantitative High-Throughput drug screen in 47 multiple myeloma cell lines against the NCATS MIPE library collection: RPMI8226_ATCC cell viability assay (AID 1919871); further: nearly all actives have a fitted effect of over 30% in size
Procedure, shortened: as §1

[14] = Quantitative High-Throughput drug screen in 47 multiple myeloma cell lines against the NCATS MIPE library collection: KMS28PE_JCRB cell viability assay (AID 1918983); further: nearly all actives have a fitted effect of over 35% in size
Procedure, shortened: as §1

[15] = Quantitative High-Throughput drug screen in 47 multiple myeloma cell lines against the NCATS MIPE library collection: OPM1_PLB cell viability assay (AID 1918989); further: nearly all actives have a fitted effect of over 40% in size; further: potency means the concentration at half of the fitted maximal effect
Procedure, shortened: as §1

[16] = Quantitative High-Throughput drug screen in 47 multiple myeloma cell lines against the NCATS MIPE library collection: OCIMY5_PLB cell viability assay (AID 1918988); further: potency means the concentration at half of the fitted maximal effect; nearly all actives have a fitted effect of over 65% in size
Procedure, shortened: as §1

[17] = Quantitative High-Throughput drug screen in 47 multiple myeloma cell lines against the NCATS MIPE library collection: U266_ATCC cell viability assay (AID 1919864); further: nearly all actives have a fitted effect of over 35% in size; further: potency means the concentration at half of the fitted maximal effect
Procedure, shortened: as §1

[18] = Quantitative High-Throughput drug screen in 47 multiple myeloma cell lines against the NCATS MIPE library collection: MM1R_ATCC cell viability assay (AID 1918981)
Procedure, shortened: as §1

CC(=O)N(C)c1cccc(-c2ccnc3c(C(=O)c4cccs4)cnn23)c1
active: Potency [7] 18.7 µM
inactive: Potency [1] | viability [2] 119% | Potency [3] | Potency [4] | Potency [5] | Potency [6] | Potency [8]

CC(=Cc1csc(C)n1)[C@@H]1C[C@H]2O[C@]2(C)CCC[C@H](C)[C@@H](O)[C@@H](C)C(=O)C(C)(C)[C@@H](O)CC(=O)O1
inactive: Potency [1] | Potency [9] | Potency [10] | viability [2] 69.9% | Potency [3] | Potency [11] | Potency [12] | Potency [5] | Potency [13] | Potency [6] | Potency [7] | Potency [8]

C#C[C@]1(O)C=C[C@@H]2[C@@H]3CCC4=CC(=O)CC[C@@H]4[C@H]3CC[C@@]21CC
inactive: Potency [1] | Potency [14] | viability [2] 126% | Potency [5] | Potency [13] | Potency [6] | Potency [8]

COc1ccc2c(c1)CN(C)CC2c1ccc(Cl)c(Cl)c1 (configuration not stated)
active: Potency [15] 18.7 µM | Potency [11] 14.8 µM | Potency [7] 14.8 µM

CCCN1CCO[C@@H]2c3cc(O)ccc3OC[C@@H]21
active: Potency [1] 20.9 µM | Potency [16] 18.7 µM
inactive: Potency [14] | Potency [15] | Potency [17] | Potency [4] | Potency [5] | Potency [13] | Potency [6] | Potency [7]

COc1ccc(CC2NCCc3cc(OC)c(OC)cc32)cc1OC (configuration not stated)
inactive: Potency [1] | viability [2] 129% | Potency [17] | Potency [12] | Potency [13] | Potency [6] | Potency [7] | Potency [8]
active: Potency [11] 9.35 µM

O=S(=O)(CC1CS1)c1ccc(Oc2ccccc2)cc1 (configuration not stated)
active: Potency [18] 16.6 µM | Potency [10] 5.26 µM | Potency [15] 18.7 µM | Potency [2] 20.9 µM | Potency [17] 14.8 µM | Potency [3] 13.2 µM | Potency [4] 14.8 µM | Potency [5] 23.5 µM | Potency [7] 26.4 µM

C=C[C@@H]1CN2CCC1C[C@@H]2[C@@H](O)c1ccnc2ccccc12 (some centres not stated)
active: Potency [18] 16.6 µM | Potency [10] 7.43 µM | Potency [16] 20.9 µM | Potency [2] 23.5 µM | Potency [17] 13.2 µM | Potency [3] 18.7 µM | Potency [4] 23.5 µM | Potency [12] 23.5 µM | Potency [6] 20.9 µM | Potency [7] 20.9 µM | Potency [8] 23.5 µM

CC[C@@H](C(N)=O)N1CCCC1=O
active: Potency [15] 26.4 µM | Potency [4] 23.5 µM
inactive: Potency [1] | Potency [17] | Potency [13] | Potency [6] | Potency [7] | Potency [8]
